Compounds with a hit are over-represented: about 2.8% of the library has one in this group of screens.
TGFb inhibitor – TGF-b pathway inhibition | HepG2 CAGA-GFP TGF-b/SMAD3 reporter, GFP fluorescence, 18 h; TGF-beta stimulated, 500 pg/mL final | Potency, µM (titrated, usually from 46.1 µM), for inactives: top-dose activity, negative = inhibition, usual class: inhibitors | 410,000 tested, 1.2% active; further: on the % scale 0 is the no-effect control and ±100 the full control effect; nearly all actives have a fitted effect of over 65% in size
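Cell-based qHTS in HEPG2 carrying a CAGA-GFP Smad reporter; compounds added before 500 pg/mL final TGF-beta, 18 h incubation at 37 degrees C, GFP fluorescence quantified per cell by imaging cytometry.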
HTT cytoprotect – cytoprotection in Huntington HTT-Q103 PC12 cell model. PC12 HTT-Q103 induced, cytoprotection, ATP luminescence, 40 h. Potency, µM (highest dose often 56.4 µM), without a hit: cytoprotection (ATP increase), most hits filed as activators. 230,000 tested, 0.14% active; further: % of control where 0% means no effect; nearly all actives have a fitted effect of over 45% in size
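Rat PC12, Q103 Htt exon1-GFP fusion, ecdysone promoter; tebufenozide inducer 100 nM final; compound titration; qHTS, 1500 cells/well; ATPlite luminescent read.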
HepG2 tox – HepG2 cytotoxicity, counter-screen for TGF-b inhibitors; HepG2 CAGA-GFP viability, ATP luminescence, 18 h; Potency, µM (highest dose often 46.1 µM), inactives show at the highest dose activity change, negative = cytotoxicity, actives largely listed as cytotoxic; 410,000 tested, 0.76% active
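HepG2 CAGA-GFP cells (1000/well, DMEM with 1% FBS) received compound, then TGF-beta at 500 pg/mL final, and were incubated 18 hours at 37 degrees C. Viability was read by CellTiter-Glo luminescence. Media-only wells were set as complete cell-killing and DMSO as no toxicity.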
ATXN2 expr inh – inhibitors of ATXN2 expression; Potency, µM (top dose mostly 57 µM), for the others: top-dose activity change, negative = inhibition, actives largely listed as inhibitors; HEK-293 ATXN2-luciferase reporter, luminescence, 24 h; 360,000 tested, 0.72% active; further: on the % scale 0 is the no-effect control and ±100 the full control effect; nearly all actives have a fitted effect of over 55% in size
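qHTS (up to 57 uM final) was run with 24 h compound exposure of reporter cells at 37 °C. Each well was multiplexed: SteadyGlo luminescence measured ATXN2-luciferase expression after a fluorogenic Gly-Phe-AFC viability readout (25 uM final).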
HttQ103 aggreg – inhibitors of mutant huntingtin aggregate formation in PC12 cells. PC12 HttQ103-GFP aggregates, Acumen cytometry, 40 h. Potency, µM (top dose mostly 46.1 µM), for the others: at the top dose activity change, negative = inhibition, hits mostly inhibitors. 220,000 tested, 1.1% active. AID 1688; further: on the % scale 0 is the no-effect control and ±100 the full control effect; nearly all actives have a fitted effect of over 60% in size
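Steps: seed 1500 PC12 HTTQ103-GFP cells/well; add tebufenozide, 100 nM final; add compound titration; add ATPLite reagent; quantify GFP aggregates by laser scanning cytometry.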
S2 tox – reduces viability in counter-screen for ATXN expression inhibitors. S2 cells (HEK-293 line with an ATXN2-luciferase reporter) viability, CellTiter-Fluor protease fluorescence, 24 h. Potency, µM (top dose mostly 56.7 µM), hits mostly cytotoxic. 400,000 tested, 0.49% active. AID 651635; further: nearly all actives have a fitted effect of over 40% in size
The depositor's hits bear a star; i = inactive; ? = inconclusive; . = no result given; ! = not active in a repeat; [ ] = another dose, or the depositor's remark. The call rests on the fitted dose curve; in most records, active means well fitted curve in the direction sought with a large enough effect; inconclusive means small, poorly fitted or top-dose-only effect, or another doubt; inactive means no such curve, though single readings can be large; an effect the other way counts as inactive or inconclusive. Potency means the concentration at half of the fitted maximal effect.

SMILES	TGFb inhibitor	HTT cytoprotect	HepG2 tox	ATXN2 expr inh	HttQ103 aggreg	S2 tox
O=C(CCS(=O)(=O)c1nc(-c2cccs2)cc(C(F)(F)F)n1)Nc1ccc(Br)cc1	5.6µM*	.	10µM*	.	.	.
O=[N+]([O-])c1cc(Cl)ccc1Nc1nc(Nc2ccc(Cl)cc2[N+](=O)[O-])nc(N2CCOCC2)n1	4%	.	-9%	.	.	.
COc1ccc(-n2cc(C(=O)c3cc(Cl)ccc3O)cc(C#N)c2=O)cc1	0%	-13%	-10%	-21%	17%	.
C/C=C1\COC(C(=O)NCc2ccccc2)(C(F)(F)F)C=C1C=C(C)C (stereo not drawn)	11µM*!	.	-15%	6%	.	i
COc1ccc2c(c1OC)C(Cc1ccccc1)N1CCc3cc4c(cc3C1=C2)OCO4 (stereo not drawn)	.	-43%[1.9 µM]	.	.	.	.
O=C(O)CCCCCN1C(=O)/C(=C/c2cn(-c3ccccc3)nc2-c2cccs2)SC1=S	-1%	.	-9%	-30%	.	?
CC1(C)CC(=O)C2=C(C1)NC(Nc1nc3ccccc3o1)=NC2c1ccccc1Cl (stereo not drawn)	16%	.	-3%	.	.	.
CN1C(=O)C2(NCCc3c2[nH]c2ccccc32)c2ccccc21 (stereo not drawn)	?	0%	15%	3%	-4%	i
COc1ccc(Cn2ccc3nc(C)c(C(=O)N4CCN(c5cc(C)ccc5C)CC4)cc3c2=O)cc1	16µM*	.	-20%	?	.	?
C=C[C@]1(C)CC(=O)[C@@]2(O)[C@@]3(C)C(O)CCC(C)(C)C3C(O)C(OC(C)=O)[C@@]2(C)O1 (stereo partly drawn)	.	-36%	.	.	.	.
NC(=S)n1[nH]c(-c2ccc([N+](=O)[O-])cc2)c(N=Nc2ccccc2[N+](=O)[O-])c1=O	-12%	12%[10 µM]	-1%	?	4%	i
C=CCn1c(-c2ccc(OC)cc2)csc1=Nc1c(C)n(C)n(-c2ccccc2)c1=O	5%	?	1%	-9%	0.79µM*	i
CCN1CCN(C(=O)CS(=O)(=O)Cc2nc(-c3cccc(OC)c3)oc2C)CC1	4%	.	8%	4%	.	i
CCc1ccc(NC2=CC(=O)C(=O)c3ccccc32)cc1	2µM*	.	2.8µM*	?	.	?
C=Cc1ccc(C=C)cc1	.	0%	.	.	.	.
On1c(-c2ccccc2)nc2ncccc21	5%	.	-2%	.	.	i
COC(=O)[C@@H](NC(=O)N1CCc2nc(-c3ccccc3)c3c(c2C1)CO[C@@H](C)C3)C(C)C	.	-9%[10 µM]	.	.	.	.
Cc1c(C(=O)c2no[n+]([O-])c2C(=O)c2cnn(C)c2C)cnn1C	7.9µM*	-153%	11µM*	?	?	.
CC(C(Sc1ccccc1N)c1ccccc1)[N+](=O)[O-] (stereo not drawn)	?	-9%[10 µM]	-70%	?	18%[9.22 µM]	28µM*
Cc1cc(C)c2c(N)c(C(=O)Nc3ncc(C)s3)sc2n1	0%	-94%[10 µM]	-53%	2.5µM*	-4%	i
CCCCCCCCCCOC(=O)Cn1c(COc2cccc(C)c2)[n+](C)c2ccccc21	?	.	-93%	-35%	.	i
Cn1cc(C[C@@H](N)C(=O)O)c2ccccc21	.	.	.	-4%[25.6 µM]	.	.
COC(=O)C1CCCCN1Cc1ccc2c(c1)CN(C(=O)c1csc(-c3cccs3)n1)CCO2 (stereo not drawn)	.	.	.	.	.	i
O=[N+]([O-])c1ccccc1S(=O)(=O)N1CCN(Cc2cc3c(cc2O)OCO3)CC1	0%	-40%	-21%	8%	10%	i
O=C(NC(Cc1ccccc1)c1nc2ccccc2[nH]1)c1ccc(Cl)c([N+](=O)[O-])c1 (stereo not drawn)	?	-10%[10 µM]	-3%	.	7.9µM*	?
SMILES	TGFb inhibitor	HTT cytoprotect	HepG2 tox	ATXN2 expr inh	HttQ103 aggreg	S2 tox
O=C(/C=C/c1ccc([N+](=O)[O-])cc1)c1cccs1	-2%	8%[10 µM]	-5%	17%	12%[9.22 µM]	i
C=C(c1nc2ccccc2s1)C1Cc2cccc3c2N(CCC3)C1 (stereo not drawn)	4µM*	.	7.1µM*	.	.	.
CCn1c(=O)c2c(nc(C=Cc3ccc(OC)c(OC)c3)n2C)n(CC)c1=O	.	.	.	?	.	i
COC(=O)c1ccc(NC(=O)CCc2c(C)nc3c(c(C)nn3C(C)(C)C)c2C)cc1	16µM*	.	-47%	13%	.	i
O=C1Nc2cc(C(=O)NCCCN3CCCC3)ccc2S/C1=C/c1cccc(Cl)c1	?	.	16µM*	.	.	?
Cc1cnc2c(C)ccc(C)c2c1/C=C/c1ccc(N(C)C)cc1	-5%	.	-4%	.	.	.
CCC(COC)Oc1cc(NCc2ccccc2)c2ncn(C(C)C)c2c1 (stereo not drawn)	?	.	-113%	-3%	.	22µM*
COc1ccc(CC2S/C(=N/N=C/c3ccccc3O)NC2=O)cc1 (stereo not drawn)	7.9µM*	-42%[10 µM]	-51%	?	-17%[9.22 µM]	?
NC1=C(Cl)C(=O)c2ccccc2C1=O	?	.	5.6µM*	?	.	?
Cc1ccc(O)c(NC(=O)CCS(=O)(=O)c2nc(-c3cccs3)cc(C(F)(F)F)n2)c1	10µM*	.	13µM*	.	.	.
c1cncc(CNc2cc(-c3ccc4c(c3)OCO4)ncn2)c1	.	-16%	.	.	.	.
O=C(Cc1ccc(OCC2CCCCC2)cc1)NO	-6%	.	-35%	.	.	.
COc1ccc(C(=O)Nc2ccccc2C(=O)N/N=C/c2ccccn2)cc1OC	?	-4%[10 µM]	-18%	28µM*	?	i
COc1cccc(C(=O)Nc2nc(SCc3ccc(Cl)cc3)n[nH]2)c1	0%	16%[10 µM]	16µM*	20%	5%[9.22 µM]	i
O=C1CCCC=C1[C@H](CCc1ccccc1)OC(=O)c1ccc(Br)cc1	.	0%[10 µM]	.	.	.	.
C[C@@H]1CN(Cc2ccc3c(c2)CN(C(=O)CN2CCOc4ccccc4C2)CCO3)C[C@H](C)O1	.	.	.	.	.	i
O=C(OCn1ncc(Cl)c(Cl)c1=O)c1cccc(C(F)(F)F)c1	?	15%	7.1µM*	?	0%	.
CCC[C@@H](CN[C@@H](CNC)C(C)C)NCCCCc1ccccc1	?	.	16µM*	?	.	?
COc1cc(-c2c(OC)cccc2OC)cc2c1OCCN(Cc1cn[nH]c1-c1ccc(Cl)cc1)C2	.	.	.	.	.	i

Source: PubChem BioAssay
